# Screens (PubChem)
# Lamin A splicing = qHTS Assay for Modulators of Lamin A Splicing | HeLa LMNA splicing GFP/RFP minigene ratio, 48 h | Potency, µM (titrated, usually from 46.1 µM), for the others: at the top dose ratio change, negative = inhibition, actives largely listed as inhibitors | actives 0.01% (n = 200,000); active means well fitted inhibition curve with a large enough effect in the signal ratio, with a control signal flat, not every such curve was filed as active; inconclusive means small, poorly fitted or top-dose-only effect, or effect the other way, or a change in a side signal; the % refers to the signal ratio; further: potency means the concentration at half of the fitted maximal effect; on the % scale 0 is the no-effect control and ±100 the full control effect
#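 S3 HeLa cells stably expressing lamin A-EGFP splicing minigene plus DsRed2, 600 cells/well, 48 h compound exposure at 37C. Laser-scanning cytometry; analysed as GFP (500-530 nm)/RFP (575-640 nm) total intensity ratio; 0.5% DMSO vehicle.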
# miR-21 reporter = qHTS Assay for Modulators of miRNAs and/orActivators of miR-21. AID 2288, 2010. 340,000 tested, under 10 active. Potency, µM (titrated, usually from 38.3 µM), for the others: top-dose activity change, positive = activation, usual class: activators. HeLa miR-21 FLuc reporter, luciferase, 48 h;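 further: % of control where 0% means no effect; miR-21 action dims this reporter so a rising signal means less miR-21 action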
#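 Compounds were titrated across several concentrations (up to approximately 40 uM) and incubated 48 hours with HeLa miR-21-FLuc reporter cells (miR-21 target sequence downstream of FLuc, endogenous miR-21). Readout was firefly luciferase luminescence after lytic detection reagent.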
# JMJD2E inh = qHTS Assay for Inhibitors of Human Jumonji Domain Containing 2E (JMJD2E); Lysine-specific demethylase 4E (Homo sapiens), B2RXH2; actives 1.6% (n = 230,000); Potency, µM (top dose mostly 57.1 µM), for the others: top-dose activity change, negative = inhibition, usual class: inhibitors; JMJD2E catalytic domain, FDH-coupled NADH fluorescence (FDH is formaldehyde dehydrogenase);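 further: potency means the concentration at half of the fitted maximal effect; 0% = wells with enzyme and -100% = buffer wells without enzyme; nearly all actives have a fitted effect of over 50% in size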
# ALDH1A1 block = qHTS Assay for Inhibitors of Aldehyde Dehydrogenase 1 (ALDH1A1) | actives 7.3% (n = 220,000) | Purified ALDH1A1, NADH fluorescence, propionaldehyde substrate | Potency, µM (top dose mostly 75.3 µM), without a hit: top-dose activity, negative = inhibition, most hits filed as inhibitors | Aldehyde dehydrogenase 1A1 (Homo sapiens), P00352; active means well fitted inhibition curve with a large enough effect, not every such curve was filed as active; inconclusive means small, poorly fitted or top-dose-only effect, or another doubt; inactive means no such curve, though single readings can be large or run the other way;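 further: potency means the concentration at half of the fitted maximal effect; plate controls were no enzyme wells and a reference inhibitor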
# Target sequence (P00352 whole entry, looked up): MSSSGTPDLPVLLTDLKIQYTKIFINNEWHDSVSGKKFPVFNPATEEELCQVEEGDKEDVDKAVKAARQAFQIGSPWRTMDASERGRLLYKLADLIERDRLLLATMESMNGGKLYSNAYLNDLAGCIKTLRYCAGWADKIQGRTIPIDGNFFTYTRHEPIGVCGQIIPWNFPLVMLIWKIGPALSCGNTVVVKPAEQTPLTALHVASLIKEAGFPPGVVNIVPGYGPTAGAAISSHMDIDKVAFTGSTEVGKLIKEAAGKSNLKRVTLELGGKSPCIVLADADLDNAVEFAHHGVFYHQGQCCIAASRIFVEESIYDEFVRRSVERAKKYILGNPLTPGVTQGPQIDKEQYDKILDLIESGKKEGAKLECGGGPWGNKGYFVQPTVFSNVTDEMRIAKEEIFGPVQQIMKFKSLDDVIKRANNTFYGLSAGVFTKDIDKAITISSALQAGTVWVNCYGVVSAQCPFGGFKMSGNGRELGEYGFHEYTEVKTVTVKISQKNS
# G9a inh = qHTS Assay for Inhibitors of Histone Lysine Methyltransferase G9a; AID 504332, 2011; actives 8.8% (n = 350,000); Histone-lysine N-methyltransferase EHMT2 (Homo sapiens), Q96KQ7; G9a H3K9 monomethylation, AlphaScreen, 2 h; Potency, µM (highest dose often 102 µM), for the others: top-dose activity, negative = inhibition, usual class: inhibitors; further: potency means the concentration at half of the fitted maximal effect; on the % scale 0 is the no-effect control and ±100 the full control effect; nearly all actives have a fitted effect of over 75% in size
#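 Using a bead-based AlphaScreen, monomethylated H3K9 product from 2 h room-temperature reactions (G9a 20 nM, peptide 500 nM, SAM 20 uM) was detected with 0.5 ug/mL rabbit anti-H3K9me1 antibody.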
# Sfp PPTase inh = qHTS Assay for Inhibitors of Bacillus subtilis Sfp phosphopantetheinyl transferase (PPTase) | actives 3.5% (n = 310,000) | Potency, µM, inactives show largest response in the series, negative = inhibition, usual class: inhibitors | Biochemical Sfp PPTase activity, qHTS | 4'-phosphopantetheinyl transferase ffp (Bacillus subtilis), Q9F4F7;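 further: the enzyme is Sfp with the accession as filed and its product quenches rhodamine fluorescence; potency means the concentration at half of the fitted maximal effect; 0% = enzyme reaction without inhibitor and -100% = no enzyme wells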
#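 Fluorescence-quenching assay: 15 nM Sfp-PPTase preincubated 15 min at room temperature with compound, then 5 uM rhodamine-CoA and 12.5 uM BHQ-2-labelled YbbR peptide added. Fluorescence (ex 525/em 598 nm) read at start and after 30 min; difference gives rate.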
# An asterisk follows results filed as active; ? = inconclusive; . = not tested or not shown; ! = not confirmed by another sample; [ ] = remark or other dose. An excerpt weighted towards active compounds, which were near 13% of everything screened. Unless noted, the call rests on the fitted dose curve; in most records, active means well fitted curve in the direction sought with a large enough effect; inconclusive means small, poorly fitted or top-dose-only effect, or another doubt; inactive means no such curve, though single readings can be large; an effect the other way counts as inactive or inconclusive.
SMILES,Lamin A splicing,miR-21 reporter,JMJD2E inh,ALDH1A1 block,G9a inh,Sfp PPTase inh
CCNC(=S)N1CCN(Cc2ccc3c(c2)OCO3)CC1,.,-1%,14%,?,-1%,11%
CC1=C(C(=O)c2ccccc2)C(c2ccc(O)cc2)NC(=S)N1 (configuration not stated),.,6%,-17%,.,?,-9%
COC(=O)C1CCN(c2cc(=O)n(-c3ccccc3Cl)c(=O)[nH]2)CC1,3%,0%,12%,18µM*,-12%[12.7 µM],-17%
O=C(c1cn(-c2ccccc2)nc1-c1cccnc1)N1CCCC(C(F)(F)F)C1 (configuration not stated),.,.,.,.,-2%,.
Clc1ccccc1OCc1nnc2n1CCCCC2,.,-13%,0%,.,1%,12%
CCc1ccccc1N(C)C(=O)Cc1c(C(=O)O)c(C)cn1C,12%[46 µM],3%,.,.,-5%[59 µM],.
CN1C2CCC1/C(=C\c1ccccc1F)C(=O)/C2=C/c1ccccc1F,-15%,-8%,-1%,6%,50µM*,3%
CN1CCN(Cc2cccc(Oc3ccccc3)c2)CC1,7%,-8%,-4%,6%,71µM*,-1%
CCOC(=O)C1(Cc2ccc(Cl)cc2)CCN(C(=O)c2sc(C)nc2C)CC1,?,25%,5%,35µM*,-7%,14%
COc1ccccc1C(=O)NC(=O)CSc1nncn1C(C)C,.,.,.,.,26%[0.501 µM],.
COC(=O)CC1Oc2ccccc2-n2cc(-c3ccc(C)cc3)nc21 (configuration not stated),.,-15%,.,.,-44%[59 µM],.
COc1ccccc1/C=N/OCC(=O)NCc1ccc2c(c1)OCO2,-12%,-2%,-6%,-5%,-36%,-7%
CCC(=O)c1cn(CC(=O)Nc2ccccc2Cl)c2ccccc12,.,1%,.,.,.,2%
O=C(O)CSc1cccc2cccnc12,10%,3%,?,?,14µM*!,56µM*
Oc1ccc(N2CCN(c3ccnc4cc(Cl)ccc34)CC2)cc1,.,11%,.,.,8.9µM*,?
CC(C)Cn1c(SCc2cccc(F)c2)nc2ccsc2c1=O,?,-1%,.,.,57%[59 µM],.
C[n+]1ccccc1/C=C/c1ccc([N+](=O)[O-])cc1,.,4%,.,.,25µM*,11%
Cc1ccc(-c2cc(C(=O)NCCCn3ccnc3)c3cc(Br)ccc3n2)o1,-19%,-1%,?,?,?,-5%
CCOc1ccc(/C=N/OCC(=O)NCc2ccc3c(c2)OCO3)cc1OC,-22%,-2%,-9%,10%,40µM*,19%
COc1cc2c(C(=O)OCCN(C)C)c(CSc3ccccc3)n(C)c2cc1Br,-2%[9.22 µM],4%,3%,2%,-24%,8%
Cc1ccc2nc(SC(C)C(=O)N3CCOCC3)[nH]c2c1 (configuration not stated),3%[46 µM],-39%,-2%,14%,21%,6%
CCc1cc2c(N[C@@H](Cc3c[nH]c4ccccc34)C(=O)O)ncnc2s1,-11%,1%,5%,1%,-13%[59 µM],-4%
O=C(COC(=O)c1c2c(nc3ccccc13)CCN(Cc1ccccc1)C2)Nc1c(F)cccc1F,?,18%,?,?,15%[59 µM],-12%
COc1ccc(OCC(=O)NNC(=O)C(=O)N2CCCC2)cc1,-8%,-6%,-4%,2%,20µM*,-9%
Clc1ccc(OCc2nn3c(-c4ccco4)nnc3s2)c(Cl)c1,-8%,-9%,4%,-9%,-39%[2.33 µM],18µM*
SMILES,Lamin A splicing,miR-21 reporter,JMJD2E inh,ALDH1A1 block,G9a inh,Sfp PPTase inh
Cc1cccc(C)c1NC(=S)N/N=C/c1ccccc1C(=O)O,.,1%,6%,.,.,-3%
COc1ccc(N2CC(NC(=O)/C=C\c3ccccc3)CC2=O)cc1 (configuration not stated),-2%[46 µM],0%,.,.,-7%[59 µM],.
COc1cccc(CN2CCN(C(=O)c3cccc4ccccc34)CC2)c1OC,-7%,4%,?,?,?,?
O=C(NC(=S)Nc1cccc(NC(=S)NC(=O)c2ccco2)n1)c1ccco1,.,-6%,-13%,?,?,?
CCc1nn(CCCC(=O)N2CCN(c3cccc(C)c3C)CC2)c(=O)c2cc3occc3n12,.,-2%,.,.,71µM*,-9%
Cc1ccc(-c2cc(C(=O)O)c3cc(Br)ccc3n2)s1,.,-26%,.,.,40µM*!,-8%
O=C(NC(=S)Nc1ccccc1[N+](=O)[O-])c1cncc(Br)c1,.,-17%,.,.,45µM*,7%
O=C(CCl)N1N=C(c2cccs2)CC1c1ccco1 (configuration not stated),.,?,?,0.45µM*,?,0%
Cc1ccc(NC(=O)c2ccc(Cl)c(N3C(=O)C=CC3=O)c2)cc1,?,16%,-3%,3.2µM*,-40%[0.501 µM],2.8µM*
CCCCNc1c([N+](=O)[O-])cc(C)cc1[N+](=O)[O-],-3%,-2%,1%,?,40µM*,8%
COC(=O)c1ccc(NC(=O)CCn2cccn2)cc1,-5%[46 µM],-17%,.,.,9%[59 µM],.
COc1ccc(C(=O)Nc2ccc(NC(=O)C3CC3)nc2)cc1,.,6%,.,.,-8%,7%
N=C(N)c1ccc2cc(OC(=O)c3ccc(N=C(N)N)cc3)ccc2c1,?,.,.,22µM*,10%[59 µM],12%
CCNc1nc(NC(C)C)nc(N(C#N)CCOc2ccccc2)n1,-8%,-1%,7%,-1%,13µM*,?
COc1ccc(C(C)=O)cc1CN(C)C,-5%,-4%,2%,8.9µM*,?,-6%
COCCCNC(=O)C1CCN(c2nc3ccc(Cl)cc3[nH]2)CC1,-1%[46 µM],-19%,.,.,7%[59 µM],.
CCCCn1c(=NC(=O)C(C)(C)Oc2ccc(Cl)cc2)c(C(=O)OCC)cc2c(=O)n3ccccc3nc21,.,-3%,.,.,3%[59 µM],.
CSc1nn(CCc2ccncc2)c(=S)s1,?,-10%,-6%,?,-41%[12.7 µM],50µM*
